From PubChem BioAssay (EPA / NIEHS)
Activity calls are given as the source filed them. Rule for the calls: active = hit-call score of the fitted dose curve at least 0.9, where 1 is the maximum; inactive = score below 0.9.

Each compound was assayed against X-box-binding protein 1 (Homo sapiens) (UniProt P17861) (assay: ATG_Xbp1_CIS: Attagene CIS-FACTORIAL HepG2 Assay for human X-box Binding Protein 1 (XBP1) (AID 2282972)). Settings: HepG2 XBP1 cis-element reporter, Attagene multiplex; actives raise or lower the signal.
X-box-binding protein 1 (Homo sapiens), sequence (P17861 whole entry, looked up): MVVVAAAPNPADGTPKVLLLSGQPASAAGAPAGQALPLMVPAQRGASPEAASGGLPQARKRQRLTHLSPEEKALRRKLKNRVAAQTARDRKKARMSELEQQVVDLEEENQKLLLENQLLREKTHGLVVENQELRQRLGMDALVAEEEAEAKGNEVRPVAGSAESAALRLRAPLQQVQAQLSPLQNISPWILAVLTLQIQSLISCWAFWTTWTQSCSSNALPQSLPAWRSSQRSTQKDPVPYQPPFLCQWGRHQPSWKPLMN
Method: ATG_CIS is a cell-based, multiplexed-readout assay that uses HepG2, a human liver cell line, with measurements taken at 24 hours after chemical dosing in a 24-well plate.ATG_Xbp1_CIS is one of 52 assay component(s) measured or calculated from the ATG_CIS assay. It is designed to make measurements of mRNA induction, a form of inducible reporter, as detected with fluorescence intensity signals by Reverse transcription polymerase chain reaction (RT-PCR) and Capillary electrophoresis technology.Data from the assay component ATG_Xbp1_CIS was analyzed into 1 assay endpoint. This assay endpoint, ATG_Xbp1_CIS, was analyzed with bidirectional fitting relative to DMSO as the negative control and baseline of activity. Using a type of inducible reporter, measures of mRNA for gain or loss-of-signal activity can be used to understand the reporter gene at the transcription factor-level as they relate to the gene XBP1. Furthermore, this assay endpoint can be referred to as a primary readout, because this assay has produced multiple assay endpoints where this one serves a reporter gene function. To generalize the intended target to other relatable targets, this assay endpoint is annotated to the dna binding intended target family, where the subfamily is basic leucine zipper.
Human liver HepG2 cells are transiently transfected with multiple reporter transcription units (MRTUs) in 6-well plates using FuGene 6 reagent (Roche; 3 ml FuGene/1 mg DNA). The MRTU constructs are regulated by a cis-regulating element (promoter). […] A major difference between the CIS and TRANS system is that in CIS activities of endogenous TFs are measured, whereas the TRANS assay evaluates changes in activities of exogenous, chimeric NR-Gal4 proteins. […] At the end of 24 hour incubation, total RNA was isolated using TriZol reagent (Invitrogen). The isolated RNA is then reverse-transcribed using oligo(dT) primer and Mo-MLV reverse transcriptase (Invitrogen) with DNAse I (Ambion) treatment for 30 min. The one-tenth of the produced cDNA was amplified by PCR using Taq DNA polymerase (Invitrogen) and two reporter sequence-specific primers. The PCR products were fluorescently labeled by primer extension with 6-arboxyfluorescein (6-FAM) 5'-labeled reporter sequence-specific primer (2 min at 95 C, 20 s at 68 C and 10 min at 72 C) and these products were digested with 5U of HpaI (New England Biolabs) for 2h at 37 C. The fragments were purified using Qiaquick PCR columns (Qiagen), analyzed on an ABI 3130xL genetic analyzer (Applied Biosystems) with peak positions identified by using a set of X-rhodamine (ROX)-labeled MapMarker1000 molecular weight standards (BioVentures). The raw capillary electrophoresis data was processed using Attagraph software (Attagene).

Structure (SMILES) | outcome | AC50
CC(C)c1ccc(C=O)cc1 | inactive | –
CCOC(=O)N1CCC(=C2c3ccc(Cl)cc3CCc3cccnc32)CC1 | inactive | –
O=CN1CCCCC1 | inactive | –
CCN(CCC#N)c1ccc(N=Nc2c(Cl)cc([N+](=O)[O-])cc2Cl)cc1 | inactive | –
C1=CCCC1 | inactive | –
C=CC(=O)OCC(Br)CBr (stereo not given) | inactive | –
CC(=O)c1ccc2c(c1)CCCC2 | inactive | –
O=C(Cl)c1cc(C(=O)Cl)cc(C(=O)Cl)c1 | inactive | –
CC/C=C\CCOC(=O)CCCCC | inactive | –
CC(=O)Oc1ccc(C)cc1 | inactive | –
C=C1C2CCC(C2)C1(C)C (stereo not given) | inactive | –
O=[N+]([O-])C1(Br)COCOC1 | – | 53.1 µM (active)
CC(=O)OCc1ccco1 | inactive | –
O=C(Nc1ccccc1)c1ccccc1O | – | 44.4 µM (active)
CNC(=S)N(C)C | inactive | –
O=C1CCCCCCCCCCC(=O)OCCO1 | inactive | –
O=S(=O)(O)c1ccccc1C=Cc1ccc(-c2ccc(C=Cc3ccccc3S(=O)(=O)O)cc2)cc1 | inactive | –
c1ccc2c(c1)ccc1ncccc12 | inactive | –
CCCCCCOc1cc(C)c(O)c(C)c1C | inactive | –
CC/C=C\C/C=C\C/C=C\CCCCCCCC(=O)O | – | 160 µM (active)

Structure (SMILES) | outcome | AC50
C=CC(=O)OCCOC(=O)C=C | inactive | –
OCCNCc1ccccc1 | inactive | –
O=C(c1ccccc1)c1ccc(O)c(O)c1O | inactive | –
CCC(Cc1ccccc1)(C(=O)c1ccc(N2CCOCC2)cc1)N(C)C (stereo not given) | inactive | –
CCCCCCCCCCCCCCCC(=O)OCC | inactive | –
COCCOCCOCCOCCOC | inactive | –
C=C[Si](C)(C)O[Si](C)(C)C=C | inactive | –
O=C1Nc2ccccc2C1(c1ccc(O)cc1)c1ccc(O)cc1 | – | 48.8 µM (active)
C=CCCCCCCCCC(=O)OCCCC | inactive | –
NCCCN1CCN(CCCN)CC1 | inactive | –
Nc1ccc(Oc2ccc(N)c(N)c2)cc1 | inactive | –
CC(C)(C)c1ccc(N)cc1 | inactive | –
CCC(C)OC(=O)c1ccc(O)cc1 (stereo not given) | inactive | –
CCC(CC)C(=O)O | inactive | –
Cc1cc(C)c(C(=O)O)c(C)c1 | inactive | –
N#[N+]c1ccc2c(S(=O)(=O)[O-])cccc2c1O | inactive | –
O=C(c1ccc(O)cc1)c1ccc(O)cc1O | inactive | –
O=c1c2ccccc2nnn1CCl | inactive | –
CCCCCc1ccc(Cl)cc1 | inactive | –
CCCCCCCCCCCCCOP(=O)(O)O | inactive | –
